Each structure is given as a SMILES string. Values joined by “and” are separate entries in the source; they are usually repeats but may differ in a detail not shown here. Identical values can stand only once. Results filed as inconclusive are left out. Values without a mark were called inactive. Active and inactive are the calls of the source. Calls follow the shape of the dose curve; as a rule, active = well fitted cell-killing curve with a large enough effect in the repeat runs; inconclusive = weak or mixed curves, or effect the other way; inactive = no such curve, though single readings can be large or run the other way.
% is scaled to controls: 0 for no effect and ±100 for the full control effect; potency is read from the fitted curve at half-maximal effect.

This test in a line: qHTS assay to identify small molecule antagonists of the peroxisome proliferator-activated receptor gamma (PPARg) signaling pathway - cell viability counter screen (AID 743194). Also: nearly all actives have a fitted effect of over 55% in size. The conditions noted are these: PPARg-bla HEK293H viability, CellTiter-Glo luminescence, 17 h, co-treated with 50 nM rosiglitazone; series mostly up to 62.6 µM; activity change, negative = cytotoxicity: at the top concentration. From the text:
U.S. Tox21 Program National Center for Advancing Translational Sciences [NCATS] NIH Chemical Genomics Center [NCGC] U.S. Environmental Protection Agency [EPA] National Institutes of Environmental Health Sciences [NIEHS] National Toxicology Program [NTP] U.S. Food and Drug Administration [FDA] Tox21 Assay Overview: The peroxisome proliferator-activated receptors (PPARs) are lipid-activated transcription factors of the nuclear receptor superfamily with three distinct subtypes namely PPAR alpha, PPAR delta (also called PPAR beta) and PPAR gamma (PPARg). All these subtypes heterodimerize with Retinoid X receptor (RXR) and these heterodimers regulate transcription of various genes. PPAR-gamma receptor (glitazone receptor) is involved in the regulation of glucose and lipid metabolism. To identify the compounds that activate PPAR-gamma signaling, GeneBLAzer PPAR gamma UAS-bla HEK293H cell line (Invitrogen, Carlsbad, CA, USA) containing a beta-lactamase reporter gene under the control of an Upstream Activator Sequence (UAS) was used to screen the Tox21 compound library. The cytotoxicity of the Tox21 compound library against the PPARg-bla cell line was tested in parallel by measuring the cell viability using CellTiter-Glo assay in the same wells.
Tox21 Assay Protocol Summary: PPARg-bla cells were dispensed at 3000 cells/5uL/well in 1536-well black wall/clear bottom plates using a Multidrop Combi (Thermo Fisher Scientific, Waltham, MA) dispenser. After the assay plates were incubated at 37 C and 5% CO2 for 5 h, 23 nL of compounds dissolved in DMSO, positive controls or DMSO only was transferred to the assay plate by a Pintool station (Kalypsys, San Diego, CA), followed by addition of 1ul Rosiglitazone (50 nM, final concentration in the wells). The assay plates were incubated at 37 C for 17 h, and then 1 uL of LiveBLAzerTM B/G FRET substrate was added using a Bioraptr Flying Reagent Dispenser (FRD) workstation (Beckman Coulter, Indianapolis, IN, USA). The assay plates were incubated at room temperature for 1 h and fluorescence intensity was measured by an Envision plate reader (PerkinElmer, Shelton, CT). For cell viability readout that measures cytotoxicity, 4 ul/well of CellTiter-Glo reagent was added into the assay plates using a Flying Reagent Dispenser. After 30 min incubation at room temperature, the luminescence intensity in the plates was measured using a ViewLux plate reader (PerkinElmer).
In general terms: In qHTS, concentration-response curves come from the screen itself.
Take `O[C@@H](c1cc(C(F)(F)F)nc2c(C(F)(F)F)cccc12)[C@H]1CCCCN1`: the Potency is 29.8 µM (active).
For `CCc1cccc(C)c1`, the “activity change, negative = cytotoxicity” value was 0.757% [at 81.1 µM].
As for `CC(NCCC(c1ccccc1)c1ccccc1)c1ccccc1` (stereo not given), the Potency is 23.7 µM (active).
On to `CC(=O)Oc1ccc(C2(c3ccc(OC(C)=O)cc3)Oc3ccccc3NC2=O)cc1`, for which the “activity change, negative = cytotoxicity” value is -15%.
Turning to `Cc1cc2c(C(C)C)c(O)c(O)c(C=O)c2c(O)c1-c1c(C)cc2c(C(C)C)c(O)c(O)c(C=O)c2c1O`, the Potency is 8.41 µM (active).
With `CCC1(c2cnc[nH]2)Cc2ccccc2C1`, the “activity change, negative = cytotoxicity” value was -15.1%.
In the case of `CN1[C@@H]2CC[C@@H]1CC(OC(=O)C(CO)c1ccccc1)C2` (stereo not given in full), the “activity change, negative = cytotoxicity” value is 2.21%.
In the case of `CNCC[C@H](Oc1cccc2ccccc12)c1cccs1`, the Potency was 11.9 µM (active).
Consider `S=C(SSSSSSC(=S)N1CCCCC1)N1CCCCC1`, for which the “activity change, negative = cytotoxicity” value is -1.8% [at 29.1 µM].
On to `C[C@H]1O[C@@H](O[C@H]2[C@@H](O)C[C@H](O[C@H]3[C@@H](O)C[C@H](O[C@H]4CC[C@@]5(C)[C@H](CC[C@@H]6[C@@H]5C[C@@H](O)[C@]5(C)[C@@H](C7=CC(=O)OC7)CC[C@]65O)C4)O[C@@H]3C)O[C@@H]2C)C[C@H](O)[C@@H]1O`, for which the Potency is 21.9 nM (active) and 4.8 nM (active).
Turning to `CCC(C)(C)c1cc(O)c(C(C)(C)CC)cc1O`, the Potency was 21.9 µM (active).
For the compound `N[C@@H](CSSC[C@H](N)C(=O)O)C(=O)O`, the activity change, negative = cytotoxicity is 9.18% [at 0.55 µM].
As to `Clc1ccccc1CN1CCc2sccc2C1`, the “activity change, negative = cytotoxicity” value was -13.1%.
For `O=C1C=CC(=O)N1c1ccccc1`, the Potency is 13.8 µM (active).
In the case of `C[C@]12CC[C@H]3C(=CCc4cc(O)ccc43)[C@@H]1CCC2=O`, the “activity change, negative = cytotoxicity” value was -11.7%.
On the same count and under the same terms, for `Cc1ccc(CCn2c3c(c4cc(Cl)ccc42)CN(C)CC3)cn1` the value was -1.83%.
Consider `CCCCCCCCCCCCCC[n+]1ccccc1`, for which the Potency is 17.4 µM (active).
Turning to `CCCCCCCC/C=C\CCCCCCCC(=O)NCc1ccc(O)c(OC)c1`, the “activity change, negative = cytotoxicity” value is -9.67%.
Regarding `O=C(O)Cc1ccc(OCCNC[C@H](O)c2ccccc2)cc1`, the “activity change, negative = cytotoxicity” value was 15.6%.
Turning to `COc1cc(C(C)C)c2c(c1)S(=O)(=O)N(COc1cc(=O)n3cccc(OCCN4CCCCC4)c3n1)C2=O`, the “activity change, negative = cytotoxicity” value was -15.2% [at 29.1 µM].
With `CC(C)(C)C1=CC(=O)C=C(C(C)(C)C)C1=O`, the Potency is 24.6 µM (active).
On the same count and under the same terms, for `CCCCC(CC)COC(=O)c1ccc(O)cc1` (stereo not given) the value was 48.8 µM (active); for `Cc1c(-c2ccc(O)cc2)n(Cc2ccc(OCCN3CCCCCC3)cc2)c2ccc(O)cc12`, 29.8 µM (active).
As for `O=C1NCN(c2ccccc2)C12CCN(CCCC(c1ccc(F)cc1)c1ccc(F)cc1)CC2`, the Potency was 26.6 µM (active).
Turning to `C[C@@H]1CC[C@H]2C(C)(C)[C@H]3C[C@@]12CC[C@@]3(C)O`, the “activity change, negative = cytotoxicity” value is -15.9%.
`COC(=O)CC#N`: the “activity change, negative = cytotoxicity” value is -1.41% [at 81.1 µM].
Consider `CCCCNc1c(C(=O)OCC)c(C)nc2c1cnn2CC`, for which the “activity change, negative = cytotoxicity” value was 15.3%.
For the compound `CCC(C)c1cc([N+](=O)[O-])cc([N+](=O)[O-])c1OC(=O)OC(C)C` (stereo not given), the Potency is 49 µM (active).
In the case of `Cc1occc1SSc1ccoc1C`, the “activity change, negative = cytotoxicity” value is -28.2%.
Consider `CC(COC(=O)c1ccccc1)OC(=O)c1ccccc1` (stereo not given), for which the “activity change, negative = cytotoxicity” value is 8.92%.
For the compound `Cc1c(C(=O)O)cccc1[N+](=O)[O-]`, the “activity change, negative = cytotoxicity” value is -0.302% [at 81.1 µM].
`C=C(c1ccc(C(=O)O)cc1)c1cc2c(cc1C)C(C)(C)CCC2(C)C`: the Potency is 19.5 µM (active).
In the case of `CC(C)=C1CC[C@@H](C)CC1=O`, the “activity change, negative = cytotoxicity” value is 5.99%.
On to `SCCCCCCCCS`, for which the “activity change, negative = cytotoxicity” value was -1.57%.
`CSc1ccc2c(c1)N(CCC1CCCCN1C)c1ccccc1S2` (stereo not given): the Potency was 38.7 µM (active) and 15 µM (active).
`CCCCCCCOC(=O)c1ccc(O)cc1`: the Potency entry was “inactive”.
Same read-out and setting: for `C/C=C/C(=O)Oc1c(CCCCCC(C)C)cc([N+](=O)[O-])cc1[N+](=O)[O-]` the value was 6.16 µM (active).
Consider `O=C(O)CC(=O)O`, for which the “activity change, negative = cytotoxicity” value is 8.5%.
Consider `COC(=O)CC(C)CCC=C(C)C` (stereo not given), for which the “activity change, negative = cytotoxicity” value was 2.93%.
Consider `CNC(=S)NN`, for which the “activity change, negative = cytotoxicity” value is 0.569%.

The values above are taken from PubChem BioAssay (Tox21).
